MPTP inh: blocks calcium-induced mitochondrial swelling; isolated mouse mitochondria, Ca2+ swelling absorbance, 30 min; inhibition, % at 10 µM; actives 1.4% (n = 360,000);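 active = inhibition of 50% or more, scaled per plate between neutral and stimulator controls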;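 also: 0% = DMSO wells given calcium and 100% = 1 mM EGTA wells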
Mdm2-MdmX inh: human Mdm2/MdmX binding inhibition. SaOS-2 split-luciferase Mdm2/MdmX complementation, luminescence. AID 485346. actives 3% (n = 330,000). inhibition, % at 8 µM;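 active = inhibition of at least 50% at 8 µM in the primary screen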
Target sequence (O15151 whole entry, looked up): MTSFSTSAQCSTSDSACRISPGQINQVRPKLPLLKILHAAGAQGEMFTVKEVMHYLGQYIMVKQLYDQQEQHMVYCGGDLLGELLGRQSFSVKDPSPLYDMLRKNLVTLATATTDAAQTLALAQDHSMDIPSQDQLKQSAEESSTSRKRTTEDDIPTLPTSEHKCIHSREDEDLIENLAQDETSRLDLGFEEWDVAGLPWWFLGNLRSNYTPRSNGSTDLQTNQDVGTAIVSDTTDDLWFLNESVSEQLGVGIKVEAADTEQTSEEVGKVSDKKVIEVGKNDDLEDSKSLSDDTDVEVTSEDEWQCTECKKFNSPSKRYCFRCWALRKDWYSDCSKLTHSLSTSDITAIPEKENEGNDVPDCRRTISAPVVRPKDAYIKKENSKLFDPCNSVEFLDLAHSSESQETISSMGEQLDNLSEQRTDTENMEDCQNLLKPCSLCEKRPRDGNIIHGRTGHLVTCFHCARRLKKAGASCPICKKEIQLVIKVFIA
Target sequence (Q00987 whole entry, looked up): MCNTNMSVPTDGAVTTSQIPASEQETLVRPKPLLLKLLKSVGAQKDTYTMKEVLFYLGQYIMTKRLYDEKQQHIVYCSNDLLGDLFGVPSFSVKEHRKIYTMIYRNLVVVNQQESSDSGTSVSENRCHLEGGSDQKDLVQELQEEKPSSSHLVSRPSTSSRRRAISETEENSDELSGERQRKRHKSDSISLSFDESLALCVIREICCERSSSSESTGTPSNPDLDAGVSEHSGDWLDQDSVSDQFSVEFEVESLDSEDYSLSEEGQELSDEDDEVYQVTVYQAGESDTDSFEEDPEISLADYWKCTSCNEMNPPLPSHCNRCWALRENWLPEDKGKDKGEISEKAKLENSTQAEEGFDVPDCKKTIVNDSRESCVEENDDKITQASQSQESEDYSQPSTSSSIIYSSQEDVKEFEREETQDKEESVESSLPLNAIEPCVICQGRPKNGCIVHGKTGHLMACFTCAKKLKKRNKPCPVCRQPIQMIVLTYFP
CSC inhib: blocks cancer stem cells; cancer stem cell-like cells viability, luminescence; inhibition, % at 7.5 µM; actives 1.1% (n = 300,000); in the data active = inhibition above about 75%; inconclusive = no clear call, values can overlap the other calls; tested in HMLE shEcad cells
SKKanGAS inh: SKKanGAS growth inhibition | actives 1.3% (n = 300,000) | AID 1662 | S. pyogenes SKKanGAS, kanamycin growth, BacTiter-Glo, 6 h | inhibition, % at 7.5 µM;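 active = mean replicate score, as percent of positive control median, at least 50; inconclusive = mean below 50 but one replicate at or above 50; inactive = mean and every replicate below 50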;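 also: strain carries kanamycin resistance gene driven by streptokinase promoter and grows in 40 µg/ml kanamycin; loss of luminescence reflects streptokinase promoter inhibition or plain growth inhibition; 0% = median of DMSO wells and 100% = positive control at its reference dose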
Calb FLC: C. albicans growth modulation with fluconazole; C. albicans CaCi-2 (fluconazole-resistant clinical isolate) + fluconazole, Alamar Blue growth, 48 h; growth inhibition, % (concentration not given with the values); AID 1979; actives 0.57% (n = 300,000);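 active = growth inhibition above about 58% in most replicates, limit read from the data, passing the limit was not always enough; inconclusive = exactly half the replicates above a set limit; inactive = most replicates below a set limit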;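 also: all wells also contain fluconazole at 8 µg/ml as a sub-toxic cotreatment; 0% = median of DMSO wells and 100% = median of geldanamycin control wells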
Beta apoptosis: blocks beta cell apoptosis; protection from apoptosis, % (test concentration not listed); actives 0.8% (n = 300,000); INS-1E cytokine-induced death, ATP luminescence, 48 h; percent of positive-control rescue, neutral wells zero;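 active = Every replicate reaches about 75%, or at least half do and their mean reaches it too, limit read from the data; inconclusive = At least half of replicates reach the limit but their mean does not; inactive = Under half of replicates reach the limit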;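 also: 0% = cytokine-treated negative control wells and 100% = positive control rescue; higher means more ATP so stronger rescue from cytokine killing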
Mdm2-MdmX conf: confirmation of human Mdm2/MdmX interaction inhibitors; actives 55% (n = 10,000); shares compounds with Mdm2-MdmX inh; Mdm2-MdmX binding, luminescent assay; inhibition, % at 8 µM; in the data active = inhibition above about 40%
Full FLuc ctr: counter-screen for Mdm2/MdmX inhibitors: full-length luciferase; actives 77% (n = 6,200); SaOS-2 full-length luciferase counterscreen, luminescence; AID 504607; inhibition, % at 8 µM; shares compounds with Mdm2-MdmX inh;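 active = mean inhibition at 8 µM reaching about 37%, which flags the compound as non-specific, limit read from the data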;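 also: p53-null SaOS-2 cells with luciferase driven by a doxycycline-inducible promoter; compound on cells about two nights before reading with doxycycline added after day one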
The depositor's hits bear a star; ? = inconclusive; . = no result given. Sampled rows, rich in hits. Any-hit rate of the full collection: about 5.4%.

SMILES | MPTP inh | Mdm2-MdmX inh | CSC inhib | SKKanGAS inh | Calb FLC | Beta apoptosis | Mdm2-MdmX conf | others
COc1ccc(C2C(C#N)=C(N)Oc3cc(O)ccc32)cc1C (stereo unspecified) | 4 | 15 | 6 | . | 17 | 2 | .
COc1cccc(/C=N/Nc2ccc(C(=O)O)cc2)c1O | -1 | 54* | 25 | 27 | 11 | 21 | 24
Cc1c(NC(=O)C(C)OC(=O)C(NC(=O)c2ccco2)C(C)C)c(=O)n(-c2ccccc2)n1C (stereo unspecified) | -1 | 10 | 5 | -4 | 1 | -7 | .
CC1=C(C(=O)OC(C)(C)C)C(c2cccc3ccccc23)NC(=O)N1 (stereo unspecified) | -1 | -12 | -3 | -2 | 0 | -3 | .
CC(=O)Nc1ccc(Oc2nc(C(F)(F)F)nc3ccccc23)cc1 | 0 | 4 | 8 | -2 | 10 | -1 | .
O=C(Nc1ccc(N2CCN(c3ncccc3C(F)(F)F)CC2)nc1)c1cccs1 | 29 | 65* | 30 | 5 | 2 | 17 | 35
O=C(Cc1ccccc1F)Nc1ccc(SC(F)F)cc1 | 11 | -109 | 25 | -5 | -15 | 3 | .
O=C(Nc1ccc(S(=O)(=O)N2CCCC2)cc1)c1ccc([N+](=O)[O-])o1 | 0 | 67* | 29 | . | . | 47 | 31
COc1ccc(C2=Nn3c(nnc3-c3ccccc3Cl)SC2)cc1OC1CCCC1 | -1 | 73* | . | . | . | ? | 49* | Full FLuc ctr=54*
O=C(Nc1ccc(N2CCN(c3ccc(C(F)(F)F)cn3)CC2)nc1)c1cccs1 | 3 | 56* | -2 | 1 | -7 | -6 | 6
Cc1ccc(-c2cc3onc(-c4ccccc4)c3c(=O)n2C)cc1 | 0 | 73* | 20 | . | . | 16 | 74* | Full FLuc ctr=103*
CCN1CCN(Cc2ccc(NC(=O)c3cc(NC(=O)c4cncc(-c5cccs5)c4)cc(OC)c3)cc2C(F)(F)F)CC1 | -4 | 97* | 124* | 6 | 16 | 7 | 28 | Full FLuc ctr=58*
COc1c(CC=C(C)C)c(O)cc2oc(=O)c3c4ccc(O)cc4oc3c12 | 3 | 2 | -2 | 13 | 19 | -6 | .
COc1ccccc1COCC(O)CNCCc1ccc(C(F)(F)F)cc1 (stereo unspecified) | 2 | 20 | 17 | 4 | -4 | 10 | .
N/C(=N\OC(=O)c1ccc(Cl)cc1Cl)c1ccccn1 | 1 | 52* | 18 | 8 | 26 | 110* | 38 | Full FLuc ctr=53*
O=C(OCC#CCSc1nnc(-c2cccc3ccccc23)o1)c1cccc2[nH]ccc12 | 2 | 27 | . | . | . | -6 | .
O=C(Nc1ccc(N2CCN(C(=O)c3ccccc3)CC2)c(Cl)c1)c1ccco1 | -1 | 12 | 12 | 7 | -38 | 11 | .
COc1cc(OC)c2c(-c3cccc(-c4ccc(C#N)cc4)c3)cc(=O)oc2c1 | 0 | 43 | . | . | . | . | .
OC(CNCC1CCCO1)Cn1c2ccc(Cl)cc2c2cc(Cl)ccc21 (stereo unspecified) | 3 | 96* | 111* | 13 | 69 | . | 44* | Full FLuc ctr=20
CNC(=S)Nc1ccc(Cc2ccncc2)cc1 | 2 | 17 | -9 | 0 | 2 | -2 | .
Cc1ccc(Nc2nc(N)nc(CCl)n2)cc1 | 0 | 83* | -12 | -4 | -2 | -4 | 79* | Full FLuc ctr=59*
CCOc1ccc(NC(=NCc2ccc3c(c2)OCO3)SC2CC(=O)N(c3ccccc3)C2=O)cc1 (stereo unspecified) | 8 | 60* | -9 | -8 | 11 | . | 6
COc1ccc(Br)cc1[C@H]1[C@H]2C=CC[C@@H](C)[C@@H]2C(=O)N1Cc1ccccc1 | -1 | 58* | . | 42 | -1 | . | 37
COC(=O)N/N=C/c1c(C)c(C(=O)c2ccc(F)cc2)n2ccccc12 | 1 | 6 | 19 | -4 | 12 | -3 | .
COC(=O)C1C(=O)c2c(C)noc2CC1(C)C (stereo unspecified) | 0 | -3 | -12 | 0 | -15 | -3 | .
SMILES | MPTP inh | Mdm2-MdmX inh | CSC inhib | SKKanGAS inh | Calb FLC | Beta apoptosis | Mdm2-MdmX conf | others
C=CCn1c(COc2ccccc2F)nnc1SCC(=O)Nc1cc2oc3ccccc3c2cc1OC | 2 | 54* | 27 | 28 | -7 | -1 | 33
O=C(NCc1ccc(Cl)nc1)c1csc([C@@H]2O[C@H](CO)[C@H](O)[C@H](O)[C@H]2O)n1 | -1 | . | . | . | . | . | .
Cc1ccc(/C=N/NC(=O)c2cc3c(s2)CCCC3)o1 | 0 | -28 | -3 | . | . | 2 | .
COc1ccc(N(C)C2=NS(=O)(=O)c3ccccc32)cc1 | -3 | 52* | 35 | -3 | -25 | 27 | 69* | Full FLuc ctr=55*
CCN(c1ccccc1)S(=O)(=O)c1ccc(C(=O)N2CCN(c3ccccc3F)CC2)cc1 | -1 | . | . | . | . | . | .
COc1ccc(C(=O)NNC(=O)c2ccc3ccccc3c2)cc1 | -1 | . | . | . | . | . | .
COc1ccc2oc(C(=O)NC(C)c3ccccn3)c(C)c2c1 (stereo unspecified) | -1 | 4 | . | . | . | 0 | .
Cc1nn(Cc2ccc(Cl)cc2Cl)c(C)c1NC(=O)C1C2CCC(O2)C1C(=O)O (stereo unspecified) | 0 | 13 | -15 | -2 | -13 | -3 | .
COc1nc(N)c(C#N)c(-c2ccc(N(C)CCC#N)cc2)c1C#N | 6 | 73* | 23 | 10 | 5 | 10 | 47* | Full FLuc ctr=82*
Cc1ccc2c(c1)C(c1ccc([N+](=O)[O-])cc1)=NNC(c1ccc(Br)cc1)=N2 | 1 | 71* | 14 | 13 | 12 | 11 | -3
CN1CCN(C(=S)c2cn(Cc3cccc(F)c3)c3ccccc23)CC1 | -1 | -2 | 4 | 5 | 15 | 0 | .
Cc1ccc2nc(/C(C#N)=C\c3ccc([N+](=O)[O-])o3)[nH]c2c1 | 15 | 97* | 3 | 89* | 71 | 102* | 75* | Full FLuc ctr=30
COc1ccc(NC2=NCC(=O)N2Cc2cccs2)cc1 | -12 | 55* | -14 | 0 | 9 | 0 | 2
Cc1ccc(Sc2ncccc2C(=O)NCc2cc([N+](=O)[O-])ccc2O)c(C)c1 | 2 | 14 | 11 | 4 | ? | -1 | .
Cc1cc(C)nc(SCCCNCc2c(F)cccc2Cl)n1 | -1 | 2 | -16 | 3 | -9 | . | .
COc1ccc(CNC(=O)CCC(=O)N2CCN(S(=O)(=O)c3cc([N+](=O)[O-])ccc3C)CC2)cc1 | -1 | -12 | . | . | . | . | .
COc1cc(OC)c2cc(C(=O)N/N=C/c3cccc(OC)c3O)[nH]c2c1 | 17 | 69* | 125* | 21 | 2 | 97* | 62* | Full FLuc ctr=34
